Test [1] is described as follows: Nuclear factor erythroid 2-related factor 2/antioxidant responsive element (Nrf2/ARE) small molecule agonists: qHTS cell viability counter screen in human keratinocytes (AID 1919968; active = well fitted curve in the direction sought with a large enough effect in the repeat runs; an effect the other way counts as inactive or inconclusive; also: nearly all actives have a fitted effect of over 55% in size). The method, boiled down: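 Parallel cytotoxicity read: KeratinoSens HaCaT cells, compound treatment 23 h, viability by CellTiter-Fluor fluorescence 1 h post-reagent.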
Test [2] is described as follows: Nuclear factor erythroid 2-related factor 2/antioxidant responsive element (Nrf2/ARE) small molecule agonists: luciferase reporter gene qHTS assay in human keratinocytes (AID 1919969). Also: nearly all actives have a fitted effect of over 35% in size. Also: potency is read from the fitted curve at half-maximal effect.
Test [3] deals with Gonadotropin-releasing hormone receptor (Homo sapiens) (UniProt P30968). The test is described as follows: Human gonadotropin-releasing hormone receptor (GnRHR) small molecule agonists, calcium flux assay in GnRHR-HEK293 cells (AID 1920063). Also: nearly all actives have a fitted effect of over 35% in size. The method, boiled down:
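Calcium flux, agonist mode, human GnRHR stably integrated in HEK293; dye 1 h at 37 C before compound; Ex/Em=480/540 kinetic read, 3 min; 15 concentrations, triplicate.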

Test [4] deals with KiSS-1 receptor (Homo sapiens) (UniProt Q969F8). The test is described as follows: Human kisspeptin (KISS1R) small molecule agonists, calcium flux assay in KISS1R-HEK293 cells (AID 1920064; active = well fitted curve in the direction sought with a large enough effect in the repeat runs; an effect the other way counts as inactive or inconclusive). The method, boiled down: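 Triplicate 15-concentration series were applied to dye-loaded human KISS1R HEK293 cells, and agonist-evoked calcium fluorescence was captured for 3 min.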
Test [5] in a line: G protein-coupled receptor (GPCR) small molecule agonists, calcium flux assay: HEK293 wild type cell line counter screen (AID 1920065). The method, boiled down:
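Non-specific calcium responders were flagged by adding DMSO-dissolved compounds to dye-loaded cells and reading 480/540 nm fluorescence each second for 3 min; ATP served as positive control.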

Test [6] can be described thus: p53 small molecule agonists, cell-based qHTS assay with human liver microsomes (AID 1963577). In short, it runs like this: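 p53RE-bla cells, 4,000/well, compound added after 5 h, with human liver microsomes 0.5 mg/mL and NADPH 0.5 mg/mL final; 16 h at 37 C, then LiveBLAzer 2 h RT, fluorescence.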
Test [7] can be described thus: p53 small molecule agonists, cell-based qHTS assay with rat liver microsomes (AID 1963578). In short, it runs like this:
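p53RE-bla cells, 4,000/well, pre-incubated 5 h, then given compounds plus rat liver microsomes (0.5 mg/mL final) and NADPH (0.5 mg/mL final). Incubation 16 h at 37 C; beta-lactamase reporter read by LiveBLAzer fluorescence after 2 h at room temperature.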

A short description of test [8]: p53 small molecule agonists, cell-based qHTS assay with human liver microsomes: qHTS cell viability counter screen (AID 1963579). Also: nearly all actives have a fitted effect of over 45% in size. The method, boiled down:
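p53RE-bla cells, 4,000/well, dosed 5 hours after plating, with human liver microsomes (0.5 mg/mL final) plus NADPH (0.5 mg/mL final), 16 hours at 37 C. Viability read as CellTiter-Glo luminescence after 30 min at room temperature.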

The nature of test [9]: p53 small molecule agonists, cell-based qHTS assay with rat liver microsomes: qHTS cell viability counter screen (AID 1963580). Also: nearly all actives have a fitted effect of over 45% in size. The method, boiled down:
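Cytotoxicity counter screen: intracellular ATP read by CellTiter-Glo luminescence in the p53 reporter wells. HCT-116 p53RE-bla cells were treated for 16 h at 37 C alongside rat liver microsomes and NADPH, each 0.5 mg/mL final.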

Test [10] is described as follows: p53 small molecule agonists, cell-based qHTS assay: qHTS cell viability counter screen (AID 1963581). Also: nearly all actives have a fitted effect of over 45% in size. In short, it runs like this: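 Multiplexed with the reporter read, a CellTiter-Glo step (30 min, room temperature) gauges ATP-based viability of HCT-116 p53RE-bla cells after 16 h compound incubation at 37 C.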
A short description of test [11]: p53 small molecule agonists, cell-based qHTS assay (AID 1963582; active = well fitted activation curve with a large enough effect in the signal ratio in the repeat runs, not every such curve was filed as active; the % refers to the signal ratio). In short, it runs like this:
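Beta-lactamase reporter cells (p53RE-bla) treated with compounds for 16 h at 37 C; FRET substrate, 2 h, room temperature; fluorescence intensity.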

Test [12] deals with 5-hydroxytryptamine receptor 2A (Homo sapiens) (UniProt P28223). The test is described as follows: 5-hydroxytryptamine receptor 2A (HTR2A) small molecule antagonists, cell-based qHTS assay (AID 1963586). Also: nearly all actives have a fitted effect of over 45% in size. Also: potency is read from the fitted curve at half-maximal effect. In short, it runs like this: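 CHO cells stably expressing human HTR2A were plated for 18 h at 37 C, then loaded with calcium dye for 1 h. Compounds were preincubated 5 min at room temperature before DOI (4 nM solution) was added. Kinetic fluorescence was read for 3 min.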

The target is the same in test [13]. Nature of the test: 5-hydroxytryptamine receptor 2A (HTR2A) small molecule agonists, cell-based qHTS assay (AID 1963587). Also: nearly all actives have a fitted effect of over 30% in size. In short, it runs like this:
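Kinetic calcium-flux fluorescence (2 min, 1 sec intervals) after compound addition in agonist mode. HTR2A-CHO cells were cultured 18 h, then dye-loaded 1 h at 37 C.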

The target of test [14] is Muscarinic acetylcholine receptor M1 (Homo sapiens) (UniProt P11229). The test is described as follows: Cholinergic receptor muscarinic 1 (CHRM1) small molecule antagonists, cell-based qHTS assay (AID 1963588). Also: nearly all actives have a fitted effect of over 40% in size. In short, it runs like this:
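Compounds were tested at 15 concentrations in three independent runs. Dye-loaded CHRM1-CHO cells were exposed 5 min at room temperature before stimulation by acetylcholine added at 50nM. Intracellular calcium was read kinetically on FDSS for 3 min.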

Test [15] shares this target. Nature of the test: Cholinergic receptor muscarinic 1 (CHRM1) small molecule agonists, cell-based qHTS assay (AID 1963589). Also: nearly all actives have a fitted effect of over 35% in size. In short, it runs like this:
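qHTS, 15-point titration, 3 independent runs: compounds pin-transferred onto dye-loaded CHRM1-CHO cells (human M1), calcium fluorescence followed every second to detect agonism.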

Test [16] can be described thus: cAMP Responsive Elements (CRE) small molecule agonists, cell-based qHTS assay (AID 1963590). The method, boiled down:
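Quantitative HTS for CRE agonists: HEK 293T CRE-bla cells, overnight plating, 3 h compound incubation at 37 C/5% CO2, then 2 h room-temperature LiveBLAzer B/G FRET substrate loading.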

Test [17] is described as follows: cAMP Responsive Elements (CRE) small molecule antagonists, cell-based qHTS assay (AID 1963591; active = well fitted inhibition curve with a large enough effect in the signal ratio in the repeat runs, not every such curve was filed as active; the % refers to the signal ratio). In short, it runs like this:
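Fluorescence intensity from cleaved LiveBLAzer B/G substrate (2 h, room temperature) quantified CRE-bla activity in HEK 293T cells exposed 3 h to compound with 0.25 uM final NKH477.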

The target of test [18] is Beta-2 adrenergic receptor (Homo sapiens) (UniProt P07550). The test is described as follows: Adrenergic beta2 receptor (ADRB2) small molecule antagonists, cell-based qHTS assay (AID 1963592). Also: series mostly up to about 92 µM; nearly all actives have a fitted effect of over 50% in size. In short, it runs like this: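 Assay format: CHO-ADRB2 cells, 18-20hr seeding at 37C/5% CO2, then compound plus 1nM isoproterenol agonist mix for 0.5hr RT. Homogeneous time-resolved fluorescence cAMP detection after 1hr, expressed as 665/615 nm ratio.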

Test [19] deals with D(2) dopamine receptor (Homo sapiens) (UniProt P14416). Nature of the test: Dopamine D2 receptor (DRD2) small molecule agonists, cell-based qHTS assay (AID 1963594). Also: nearly all actives have a fitted effect of over 35% in size. In short, it runs like this: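 cAMP accumulation in DRD2-HEK293 cells measured by HTRF after 1 h detection; compounds added 10 min before NKH477 (200nM […]) forskolin-analogue stimulation, 30 min at room temperature, with Ro20-1724 present at 0.1 mM final.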

Test [20] shares this target. The test is described as follows: Dopamine D2 receptor (DRD2) small molecule antagonists, cell-based qHTS assay (AID 1963595; active = well fitted inhibition curve with a large enough effect in the signal ratio in the repeat runs, with a control signal flat; the % refers to the signal ratio; also: potency is read from the fitted curve at half-maximal effect). In short, it runs like this:
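Antagonism was scored as restored cAMP in HEK293-DRD2 cells. These cells were stimulated with 200 nM NKH477 and 12 nM quinpirole for 30 min at room temperature, in the presence of 0.1 mM Ro20-1724.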

Values without a mark were called inactive. Inconclusive results are not listed. Active and inactive are the calls of the source. Unless noted, calls follow the shape of the full dose curve.

5-hydroxytryptamine receptor 2A (Homo sapiens), sequence (P28223 whole entry, looked up): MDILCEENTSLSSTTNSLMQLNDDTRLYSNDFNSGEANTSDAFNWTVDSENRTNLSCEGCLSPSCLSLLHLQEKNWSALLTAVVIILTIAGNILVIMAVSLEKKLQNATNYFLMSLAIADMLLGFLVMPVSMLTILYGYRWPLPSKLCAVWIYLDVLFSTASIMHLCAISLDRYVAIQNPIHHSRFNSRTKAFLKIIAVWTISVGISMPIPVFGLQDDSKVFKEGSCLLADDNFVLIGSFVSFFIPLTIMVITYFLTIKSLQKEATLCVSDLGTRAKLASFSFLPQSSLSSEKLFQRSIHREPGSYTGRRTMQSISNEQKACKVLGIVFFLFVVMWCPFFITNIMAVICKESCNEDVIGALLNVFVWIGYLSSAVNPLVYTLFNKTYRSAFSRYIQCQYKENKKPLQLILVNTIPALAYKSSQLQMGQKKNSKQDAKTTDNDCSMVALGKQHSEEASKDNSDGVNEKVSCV
Muscarinic acetylcholine receptor M1 (Homo sapiens), sequence (P11229 whole entry, looked up): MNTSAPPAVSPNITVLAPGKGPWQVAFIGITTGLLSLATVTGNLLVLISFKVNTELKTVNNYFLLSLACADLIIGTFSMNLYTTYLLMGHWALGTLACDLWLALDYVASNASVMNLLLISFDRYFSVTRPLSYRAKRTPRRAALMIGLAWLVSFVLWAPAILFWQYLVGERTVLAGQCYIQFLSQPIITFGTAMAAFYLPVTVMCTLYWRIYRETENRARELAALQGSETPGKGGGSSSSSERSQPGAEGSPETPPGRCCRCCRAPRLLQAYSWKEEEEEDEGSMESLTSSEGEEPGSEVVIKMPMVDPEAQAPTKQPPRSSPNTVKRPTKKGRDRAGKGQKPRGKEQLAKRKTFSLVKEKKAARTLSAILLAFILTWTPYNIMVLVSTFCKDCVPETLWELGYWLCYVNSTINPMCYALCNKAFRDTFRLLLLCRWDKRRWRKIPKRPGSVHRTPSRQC
Beta-2 adrenergic receptor (Homo sapiens), sequence (P07550 whole entry, looked up): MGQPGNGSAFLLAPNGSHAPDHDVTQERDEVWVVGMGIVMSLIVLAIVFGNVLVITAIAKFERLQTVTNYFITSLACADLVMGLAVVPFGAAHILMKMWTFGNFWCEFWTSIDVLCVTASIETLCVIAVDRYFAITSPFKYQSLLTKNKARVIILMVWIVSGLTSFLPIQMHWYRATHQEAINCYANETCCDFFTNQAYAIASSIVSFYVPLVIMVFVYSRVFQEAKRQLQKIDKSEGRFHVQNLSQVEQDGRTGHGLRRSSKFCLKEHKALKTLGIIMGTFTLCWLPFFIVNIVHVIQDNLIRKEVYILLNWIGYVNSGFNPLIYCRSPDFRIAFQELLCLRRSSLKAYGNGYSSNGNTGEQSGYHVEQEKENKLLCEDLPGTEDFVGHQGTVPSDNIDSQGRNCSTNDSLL
Gonadotropin-releasing hormone receptor (Homo sapiens), sequence (P30968 whole entry, looked up): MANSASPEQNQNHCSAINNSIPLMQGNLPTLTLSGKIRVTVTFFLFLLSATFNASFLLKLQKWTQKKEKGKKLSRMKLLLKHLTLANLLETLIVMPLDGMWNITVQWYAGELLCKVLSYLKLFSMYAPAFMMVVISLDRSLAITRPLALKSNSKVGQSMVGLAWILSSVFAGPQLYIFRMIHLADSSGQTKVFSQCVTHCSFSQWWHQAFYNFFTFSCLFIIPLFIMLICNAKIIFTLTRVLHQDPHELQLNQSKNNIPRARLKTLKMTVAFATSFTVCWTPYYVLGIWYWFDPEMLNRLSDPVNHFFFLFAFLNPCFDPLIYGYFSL
D(2) dopamine receptor (Homo sapiens), sequence (P14416 whole entry, looked up): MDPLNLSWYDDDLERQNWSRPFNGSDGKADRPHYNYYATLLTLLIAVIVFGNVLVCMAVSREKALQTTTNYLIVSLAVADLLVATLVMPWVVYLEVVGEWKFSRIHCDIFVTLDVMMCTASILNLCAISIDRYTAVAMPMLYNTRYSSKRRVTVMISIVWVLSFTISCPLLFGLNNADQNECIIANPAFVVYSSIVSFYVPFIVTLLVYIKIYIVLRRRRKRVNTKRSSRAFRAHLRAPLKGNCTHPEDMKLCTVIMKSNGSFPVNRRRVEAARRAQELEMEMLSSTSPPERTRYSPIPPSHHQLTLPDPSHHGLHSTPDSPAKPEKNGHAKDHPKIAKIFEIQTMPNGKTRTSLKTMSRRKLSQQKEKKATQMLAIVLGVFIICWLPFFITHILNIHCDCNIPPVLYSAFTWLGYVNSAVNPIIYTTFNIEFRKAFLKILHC
KiSS-1 receptor (Homo sapiens), sequence (Q969F8 whole entry, looked up): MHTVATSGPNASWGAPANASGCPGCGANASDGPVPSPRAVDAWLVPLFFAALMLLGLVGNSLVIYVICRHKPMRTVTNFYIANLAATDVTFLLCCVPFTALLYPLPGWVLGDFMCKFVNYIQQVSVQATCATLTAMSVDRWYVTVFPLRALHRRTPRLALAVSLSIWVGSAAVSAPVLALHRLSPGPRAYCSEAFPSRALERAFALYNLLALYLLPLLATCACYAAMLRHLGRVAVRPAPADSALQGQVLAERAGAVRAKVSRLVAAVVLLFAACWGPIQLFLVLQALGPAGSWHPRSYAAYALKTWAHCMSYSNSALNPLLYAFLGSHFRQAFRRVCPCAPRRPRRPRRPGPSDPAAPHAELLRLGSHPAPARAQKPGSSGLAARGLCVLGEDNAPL

For the compound `COc1cc(N)c(Cl)cc1C(=O)NC1CCN(Cc2ccccc2)CC1`, the Potency entry in test [1], in test [2], in test [3], in test [4], in [5] and in [6] was “inactive” in each case. Besides, the Potency result in test [7], in test [8], in [9], in test [10], in test [11] and in test [13] was “inactive” throughout. For the same compound, the Potency entry in test [14], in [15], in [16], in [17], in test [18] and in test [19] was “inactive” in each case. In addition, the values for the Potency in test [12] and in [20] were 1830 nM (active) and 29.8 nM (active), respectively.
For `CC(C)(O)C(=O)c1ccc(OCCO)cc1`, the Potency result in test [1], in [2], in [3], in test [4], in test [5] and in test [6] was “inactive” in each case. Besides, the Potency entry in [7], in [8], in [9], in [10], in [11] and in test [12] was “inactive” in each case. Moreover, the Potency entry in [13], in test [14], in [15], in test [16], in [17] and in [18] was “inactive” throughout. In addition, the Potency result in test [19] and in [20] was “inactive” throughout.
Turning to `CC1(C)[C@H](C(=O)OCc2cccc(Oc3ccccc3)c2)[C@@H]1C=C(Cl)Cl`, the Potency result in test [1], in [2], in test [3], in test [4], in test [5] and in [6] was “inactive” each time. The Potency entry in test [7], in test [8], in test [9], in test [10], in test [11] and in test [12] was “inactive” throughout. Besides, the Potency result in test [13], in test [14], in [15], in test [16], in [17] and in test [18] was “inactive” each time. Moreover, the Potency entry in test [19] and in [20] was “inactive” each time.
For the compound `COc1cc(Cl)ccc1Cl`, the Potency result in test [1], in [2], in [3], in test [4], in test [5] and in test [6] was “inactive” in each case. Moreover, the Potency result in test [7], in test [8], in [9], in test [10], in test [11] and in test [12] was “inactive” in each case. Further, the Potency entry in test [13], in test [14], in test [15], in test [16], in test [17] and in [18] was “inactive” throughout. In addition, the Potency result in test [19] and in test [20] was “inactive” in each case.
Turning to `CC(C)N=C=NC(C)C`, the Potency result in test [1], in test [2], in [3], in test [4], in test [5] and in [6] was “inactive” throughout. The Potency result in test [7], in test [8], in test [9], in test [10], in test [11] and in test [12] was “inactive” throughout. Besides, the Potency result in [13], in test [14], in [15], in test [16], in test [17] and in test [18] was “inactive” throughout. In addition, the Potency entry in [19] and in test [20] was “inactive” throughout.
As for `CC1(C)COCN1`, the Potency result in test [1], in test [2], in test [3], in [4], in [5] and in test [6] was “inactive” throughout. In addition, the Potency entry in [7], in test [8], in test [9], in test [10], in test [11] and in test [12] was “inactive” each time. For the same compound, the Potency result in test [13], in [14], in [15], in test [16], in [17] and in test [18] was “inactive” in each case. Moreover, the Potency result in test [19] and in [20] was “inactive” each time.
Consider `CC(C)(C)c1ccc(C(=O)CCCCl)cc1`, for which the Potency result in test [1], in test [3], in [4], in test [5], in test [6] and in [7] was “inactive” in each case. Besides, the Potency result in test [8], in [9], in [10], in [11], in [12] and in [13] was “inactive” in each case. Further, the Potency entry in [14], in test [15], in test [16], in test [17], in test [18] and in test [19] was “inactive” each time. Further, the Potency entry in test [20] is “inactive”. Besides, the Potency in test [2] was 23700 nM (active).

The values are drawn from PubChem BioAssay (Tox21).
